Our source for the Potency and activity change, negative = cytotoxicity values is PubChem BioAssay (Tox21).

Each structure is given as a SMILES string. Inconclusive results are not listed. Entries that show only a call come without a potency. Calls of active or inactive are those of the source. Calls follow the shape of the dose curve; as a rule, active = well fitted cell-killing curve with a large enough effect in the repeat runs; inconclusive = weak or mixed curves, or effect the other way; inactive = no such curve, though single readings can be large or run the other way.

This assay can be described thus: qHTS assay to identify small molecule antagonists of the progesterone receptor (PR) signaling pathway - cell viability counter screen (AID 1346798). Also: nearly all actives have a fitted effect of over 50% in size. Particulars: PR-UAS-bla HEK293T viability, CellTiter-Glo luminescence, 16 h; series mostly up to 92.4 µM. The gist of the method:
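PR-UAS-bla HEK293T cells in medium with 2% charcoal-stripped FBS were treated with compounds plus R5020 for 16 hr at 37C. Cell viability was then read by CellTiter-Glo luminescence after 30 min at room temperature in the same wells.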
(In general: In qHTS, concentration-response curves come from the screen itself.)
Regarding `CC(CCc1ccc2c(c1)OCO2)NN` (stereo not given), the Potency entry was “inactive”.
Still for that read-out and setting: in the case of `OC/C(Br)=C(\Br)CO` it was “inactive”; in that of `CN1CCCN=C1/C=C/c1cccs1`, “inactive”; in that of `CC1(C)C(=O)N(Br)C(=O)N1Cl`, “inactive”.
In the case of `CCC(C(=O)OCCOCCN(CC)CC)c1ccccc1` (stereo not given), the Potency result is “inactive”.
Same read-out and setting: next, `O=C(O)c1cccc(O)c1`: “inactive”; `NC(=O)Nc1ccc(Cl)cc1`: “inactive”; `O=C(O)c1ccc(CO)o1`: “inactive”.
For the molecule `CCCCCCOC(=O)C(C)C`, the Potency entry is “inactive”.
As for `CCCCCCCCCCCC[N+](C)(C)CCCS(=O)(=O)[O-]`, the Potency entry is “inactive”.
Regarding `CCCOCCOCCO`, the Potency result was “inactive”.
On to `Cc1cc(O)c2c(O)c3c(O)cccc3cc2c1`, for which the Potency entry is “inactive”.
Still for that read-out and setting: in the case of `Cn1c(=O)c2c(ncn2CC(=O)O)n(C)c1=O` it was “inactive”; in that of `CC#N`, “inactive”; in that of `CO[C@H]1O[C@H](CO)[C@@H](O)[C@H](O)[C@H]1O`, “inactive”.
The same measure, in the same setting: in the case of `CCOC(=O)C(C)Oc1ccc(Oc2nc3ccc(Cl)cc3o2)cc1` (stereo not given) it was “inactive”; in that of `Cc1oncc1C(=O)Nc1ccc(C(F)(F)F)cc1`, “inactive”.
As for `CC1CN(c2cc3c(cc2F)c(=O)c(C(=O)O)cn3-c2ccc(F)cc2F)CCN1` (stereo not given), the activity change, negative = cytotoxicity is 0.324% [at 8.39 µM] (inactive).
With `COC(OC)(C(=O)c1ccccc1)c1ccccc1`, the Potency result was “inactive”.
Same read-out and setting: next, `Cc1nc2ccccc2s1`: “inactive”; `CCOCCn1c(C2CCN(CCc3ccc(C(C)(C)C(=O)O)cc3)CC2)nc2ccccc21`: “inactive”; `CC(=O)Nc1ccc(N)cc1`: “inactive”.
Regarding `CCC(=O)OC/C=C/c1ccccc1`, the Potency result is “inactive”.
Take `CN1CCN(c2c(F)cc3c(=O)c(C(=O)O)cn4c3c2OCN4C)CC1`: the activity change, negative = cytotoxicity was 10.3% [at 18.9 µM] (inactive).
As for `CCC(C)=O`, the Potency entry is “inactive”.
